Screening results from PubChem.
Most compounds without a hit are left out; they make up all but 11% or so of the library.
MCF10A rereplic: inducers of DNA re-replication in MCF 10A breast cells; MCF 10A DNA re-replication, Hoechst nuclear intensity, 48 h; hit rate 2.9% among 350,000; Potency, µM (top dose mostly 46.1 µM), inactives show at the highest dose activity, positive = re-replication, hits mostly activators; further: potency means the concentration at half of the fitted maximal effect; % of control where 0% means no effect; nearly all actives have a fitted effect of over 50% in size
RORg inh: inhibitors of mouse ROR gamma transcriptional activity. AID 2551. Potency, µM (series often up to 53.6 µM), inactives show at the highest dose activity change, negative = inhibition, hits mostly inhibitors. hit rate 5.4% among 310,000. Drosophila S2 Gal4-RORgamma UAS-luciferase reporter, 20 h; further: potency means the concentration at half of the fitted maximal effect; on the % scale 0 is the no-effect control and ±100 the full control effect; nearly all actives have a fitted effect of over 60% in size
Target sequence (P51450 whole entry, looked up, the tested form may be a part): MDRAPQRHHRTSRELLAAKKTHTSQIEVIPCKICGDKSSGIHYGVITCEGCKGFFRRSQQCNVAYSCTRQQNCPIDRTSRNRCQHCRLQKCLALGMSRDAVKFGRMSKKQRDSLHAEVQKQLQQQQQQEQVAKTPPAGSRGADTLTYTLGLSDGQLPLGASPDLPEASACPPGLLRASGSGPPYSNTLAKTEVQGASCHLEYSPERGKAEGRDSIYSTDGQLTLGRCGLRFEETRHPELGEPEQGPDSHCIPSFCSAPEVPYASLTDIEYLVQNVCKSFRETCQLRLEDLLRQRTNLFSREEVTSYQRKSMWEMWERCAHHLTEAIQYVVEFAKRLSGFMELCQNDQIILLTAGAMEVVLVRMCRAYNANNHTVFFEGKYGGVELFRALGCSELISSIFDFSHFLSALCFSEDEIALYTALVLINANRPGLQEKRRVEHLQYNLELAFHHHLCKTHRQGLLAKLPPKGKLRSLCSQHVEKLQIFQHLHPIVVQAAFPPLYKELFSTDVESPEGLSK
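Luminescence from a UAS-regulated Photinus luciferase reporter in stably transfected Drosophila Schneider cells is measured; decreased signal marks ROR gamma inhibition. Fusion expression is induced by 700 uM copper sulfate for 20 hr.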
VP16 counter: inhibits Gal4-VP16 luciferase reporter, ROR gamma counter-screen | Drosophila S2 Gal4-VP16 UAS-luciferase, luminescence, 20 h | Potency, µM (top dose mostly 53.6 µM), for inactives: at the top dose activity, negative = inhibition, usual class: inhibitors | hit rate 3.5% among 310,000;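 further: Gal4-VP16 expression switched on by copper sulfate through the metallothionein promoter; potency means the concentration at half of the fitted maximal effect; on the % scale 0 is the no-effect control and ±100 the full control effect; nearly all actives have a fitted effect of over 50% in size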
IL1B secr inh: inflammasome signaling inhibition, IL-1 beta readout. activity change, % at 57.5 µM. THP-1 LPS/ATP IL-1B secretion, AlphaLISA, 16 h; hits give low values. hit rate 4.7% among 360,000; in the data active means activity change below about -50%; inconclusive means mostly about -30% to -49%; further: on the % scale 0 is the no-effect control and ±100 the full control effect
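Secreted IL-1B measured by AlphaLISA bead assay after 16 h compound exposure of THP-1 cells; compounds (final up to 57.5 uM) added 1 h before LPS (250 ng/mL) and ATP (1.25 mM) stimulation; lower signal means less secretion.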
SW480 rereplic: inducers of DNA re-replication in SW480 colon cancer cells; SW480 DNA re-replication, Hoechst DNA content imaging, 48 h; Potency, µM (series often up to 46.1 µM), for the others: at the top dose re-replication activation, most hits filed as activators; hit rate 1.8% among 340,000; AID 624297; further: potency means the concentration at half of the fitted maximal effect; % of control where 0% means no effect; nearly all actives have a fitted effect of over 55% in size
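Hoechst fluorescence of nuclei (405 nm excitation, 500-530 nm emission) measured by plate-scanning imager after 48 hr compound exposure at 37 C; re-replication scored as increased number of nuclei with elevated intensity.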
* hit, by the source's call; i = inactive; ? = inconclusive; nt = no result given; [ ] = another dose, or the depositor's remark. Unless noted, the call rests on the fitted dose curve; in most records, active means well fitted curve in the direction sought with a large enough effect; inconclusive means small, poorly fitted or top-dose-only effect, or another doubt; inactive means no such curve, though single readings can be large; an effect the other way counts as inactive or inconclusive.

SMILES	MCF10A rereplic	RORg inh	VP16 counter	IL1B secr inh	SW480 rereplic
COc1ccc(OCCN2CCC(C(=O)NC(c3ccc(OC)cc3)c3ccccn3)CC2)cc1 (centres undefined)	nt	nt	nt	-8	nt
CC(C)n1nnnc1C1c2ccccc2C(=O)N1CCCn1ccnc1 (centres undefined)	nt	nt	nt	5	nt
COc1ccc(S(=O)(=O)N2CCC(C(N)=O)CC2)cc1C(=O)N1CCCCCC1	0%	2%	-10%	-7	-22%
COC(=O)[C@@]12C[C@@H](CC(=O)N3CCSCC3)C(=O)N(Cc3cccc4ccccc34)C1=CCC(C)(C)C2	nt	nt	nt	-3	nt
COCCNC(=O)Cn1cc(/C=C(\C#N)C(=O)NC2CCCC2)c2ccccc21	?	10%	-8%	-10	11%
OCc1cccc(-c2csc(C(O)c3ccccc3)n2)c1 (centres undefined)	nt	nt	nt	40	nt
Cc1cccc(-c2nnc(SCC(=O)c3ccc(O)cc3O)n2C)c1	3%	-39%	-10%	21	1%
O=Nc1ccc(O)c2ncccc12	13%	1.6µM*	5.6µM*	-98*	?
Cc1c(C(=O)O)sc(=S)n1-c1ccccc1	1%	-14%	-3%	12	1%[9.22 µM]
CC1CCCC(C)N1CC(O)COCc1ccccc1F (centres undefined)	?	-11%	-2%	-1	-6%
CN1CCc2c(C#N)c(N3CCCCC3)nc(NCc3ccccc3)c2C1	18µM*	?	-5%	-8	?
Cc1cnc(C(=O)NC(Cc2ccccc2)c2ccccc2)cn1 (centres undefined)	1%	27%	-1%	50	-11%
O=C(Nc1ccccc1N1CCOCC1)c1cccs1	2%	39%	-12%	-5	-14%
CC1CCN(c2ccc(NC(=O)C3CCCN3S(=O)(=O)c3ccc(F)cc3)cc2)CC1 (centres undefined)	8%	nt	nt	?	-3%
Cc1cccc(N2C(=O)c3ccc(Br)cc3C2=O)n1	nt	-20%	3%	nt	nt
O=C(CSc1nnc(-c2c[nH]c3ccccc23)n1CC1CCCO1)Nc1ccc2c(c1)OCCO2 (centres undefined)	29µM*	19%	9%	-29	0%
CN1OC[C@@H]2CN(S(=O)(=O)c3cccc(C(F)(F)F)c3)[C@H](c3ccc(-c4cccnc4)cc3)C[C@@H]21	nt	nt	nt	22	nt
CC(=O)c1ccc(S(=O)(=O)NCCC(=O)NC(C)c2ccncc2)cc1 (centres undefined)	-2%	nt	nt	2	1%
C=CCN(C(=O)C1=NN(C2CCS(=O)(=O)C2)C(=O)CC1)c1nc(-c2ccc([N+](=O)[O-])cc2)cs1 (centres undefined)	-2%	9%	25%	-55*	-4%
CN(C)C=Nc1ncc2c3ccccc3n(CCN(C)C)c2c1C#N	?	-25%	?	-77*	?
O=C(Nc1nnc(-c2ccc(Cl)cc2)o1)C1=COCCO1	28%	2.5µM*	1.8µM*	0	-6%
C=CCN=C1NN=C(c2cc(C)n(CCOC)c2C)CS1	0%	1µM*	-83%	-13	-1%
COc1ccc(C=CC(=O)c2ccc(OC)c(OC)c2)cc1O	nt	nt	nt	-65*	nt
COc1ccc(CCNC(=O)c2ccc(Cl)cc2Cl)cc1	9%	15%	-24%	-27	-3%
CCOC(=S)SCc1cn2cccc(C)c2n1	-1%	14µM*	-27%	-15	-20%
SMILES	MCF10A rereplic	RORg inh	VP16 counter	IL1B secr inh	SW480 rereplic
CC(c1ccccc1)N(CC(=O)NC1CCCCC1)S(=O)(=O)c1cccc(C(F)(F)F)c1 (centres undefined)	?	7%	3%	-62*	?
CN(C(=O)COc1ccc(Br)cc1Cl)C1CCCCC1	0%	26%	20%	-52*	-9%
CCOC(=O)N1CCC(c2cc(=O)n3[nH]c(-c4ccccc4)cc3n2)CC1	0%	29%	-8%	7	-10%
Nc1nnnn1/N=C/C=C/c1ccccc1	8%	23%	6%	-2	2%
C=CCNC(=O)C(=O)NCCOc1ccccc1Cl	?	22%	-5%	16	21µM*
COc1cc(/C=N/Nc2nc3ccccc3o2)cc(OC)c1O	4%	?	?	-25	-2%
Cc1occc1C(=O)N/N=C/c1c[nH]c2ccccc12	-2%	?	-24%	-8	-5%
COc1ccc(-c2nc3ccccn3c2Cl)cc1	9%	16µM*	?	-2	-5%
O=C(NN=C1CCCC1)c1ccc([N+](=O)[O-])cc1	-3%	11µM*	0%	8	-1%
CC(=O)Oc1ccccc1C(=O)C=Cc1cccc([N+](=O)[O-])c1	5.8µM*	nt	nt	-101*	?
C/C(=N\Nc1nc(N2CCOCC2)nc(N2CCOCC2)n1)c1cccs1	12%	-4%	2%	-8	15%
CC1=CC(=O)C(C(C)=Nc2cccc(Cl)c2)C(=O)O1 (centres undefined)	7%	nt	nt	9	-4%
Cc1cc(C)n2nc(SCC(=O)Nc3ccc(O)cc3)nc2n1	0%	5%	-2%	18	-8%
COc1cc(C(=O)N2CCN(C(=O)c3cc(-c4ccc(Br)cc4)n[nH]3)CC2)cc(OC)c1OC	?	29%	-5%	-10	-7%
Cc1cc(-n2c(SCC(=O)NCc3cccs3)nc3n[nH]c(C)c3c2=N)ccc1Cl	?	41%	-9%	13	5%
Oc1cc(-n2cccn2)c(O)cc1-n1cccn1	3%	?	13µM*	-3	9%
CC(C)NS(=O)(=O)c1ccc(NC(=O)C(C)Oc2ccc(C(=O)c3ccccc3)cc2)cc1 (centres undefined)	?	?	7.1µM*	10	?
COc1ccc(CN(C)C(=O)CCCNC(=O)c2ccc(Cl)cc2)cc1	10%	7%	-3%	0	1%
CCN1CCN(c2ccc(S(=O)(=O)N3CCCCC3)cc2NC(=O)/C=C/c2ccc(Cl)cc2)CC1	?	nt	nt	-93*	44%
COc1cccc(NC(=S)NN2CCN(C)CC2)c1	9%	-18%	-14%	21	-7%
c1cncc(-c2nc(NCCCN3CCOCC3)c3c4c(sc3n2)CCC4)c1	10%	0%	-19%	-129*	3%
COc1ccc(Cl)cc1NS(=O)(=O)c1cccc(C(=O)NC2CCN(Cc3ccccc3)CC2)c1	?	nt	nt	-57*	?
COc1cc(OC)c(NC(=S)Nc2cc(Cl)cc(Cl)c2)cc1Cl	?	13µM*	?	-91*	0%
COc1ccccc1-c1cc(C(=O)Nc2cc(C)nn2-c2ccccc2)no1	1.3µM*	?	?	33	21%
Cc1ccccc1Nc1nc2ccccc2n1C(C)C	-35%	10µM*	-4%	-4	-6%
